LGR2 inh – inhibitors of bursicon-induced Drosophila LGR2 receptor cAMP signaling; inhibition, % at 9.99 µM; hit rate 0.35% among 380,000; AID 720647; HEK293 LGR2, CRE-luciferase, bursicon-stimulated, 4 h;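 active = drop in luminescence signal, shown as inhibition above about 50% in the replicate tests, limit read from the data, passing the limit was not always enough; inconclusive = probably only some replicates passing the limit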;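 note: agonist challenge used bursicon conditioned medium at about half maximal strength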
EWS-Fli inh – EWS/Fli transcriptional activity inhibition; A673 NR0B1-luciferase reporter, viability-normalised; inhibition, % at 12.6 µM; hit rate 0.67% among 350,000;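 active = mean inhibition of at least 50% after viability correction, with every replicate also passing that limit; inconclusive = mean reaches 50% but only one of two replicates passes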;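 note: firefly luciferase signal divided by Alamar Blue viability fluorescence both relative to DMSO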
CF NFkB inh – cystic fibrosis NF-kB activation inhibition. KKLEB NF-kB-GFP reporter, PAF-induced, GFP fluorescence overnight. inhibition, % at 5 µM. hit rate 0.86% among 360,000. AID 588850;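 active = at least 50% inhibition at 5 µM, scaled per plate between neutral and stimulator controls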;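 note: PAF is a Pseudomonas aeruginosa culture filtrate used as stimulus; plate controls were PAF-stimulated DMSO wells for no effect and unstimulated DMSO wells for full effect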
KKLEB tox – reduces viability of KKLEB cystic fibrosis airway cells; AID 602141; hit rate 0.36% among 360,000; activity change (cytotoxicity), % at 5 µM; KKLEB CF airway cells viability, ATPlite luminescence, overnight; stronger effect = lower value; cells stimulated with P. aeruginosa culture filtrate;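 active = corrected activity change at or below -50% at 5 µM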
Shn3 inh set2 – Schnurri-3 reporter inhibition in Clone20 osteoblasts. Clone20 osteoblast Shn3 3'UTR firefly luciferase, 24 h. inhibition, % at 12.5 µM. hit rate 0.52% among 360,000. AID 588674;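 active = mean inhibition of at least 75% with every replicate also reaching 75%; inconclusive = mean inhibition at least 75% but some replicate below; inactive = mean inhibition below 75%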;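 note: 0% = median of neutral control wells and 100% = pilot-screen positive control compound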
PAX8 inh HTS – inhibitors of PAX8 transcriptional activity in RMG-I cells | RMG-I TPO-luciferase reporter, SteadyGlo, 24 h | inhibition, % at 12.6 µM | hit rate 1.2% among 360,000;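 active = mean replicate inhibition at least 60% with every replicate also reaching 60%; inconclusive = only one of the two criteria is met; inactive = mean below 60% and not all replicates reaching 60%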;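 note: luciferase light reporting Pax8 driven TPO promoter activity; plate controls were median of neutral control wells for no effect and mitoxantrone controls for full effect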
Active calls of the source: *; ? = inconclusive; nt = no result given; ! = not confirmed by another sample. An excerpt weighted towards active compounds, which were near 2% of everything screened.

SMILES	LGR2 inh	EWS-Fli inh	CF NFkB inh	KKLEB tox	Shn3 inh set2	PAX8 inh HTS
O=C1C2C3C=CC(C3)C2C(=O)N1c1ccc(Cc2ccncc2)cc1 (centres undefined)	nt	nt	17.2	-3.4	39.8	nt
CCCc1ccc(C(=O)NNc2cc(Cl)ccc2Cl)cc1	-1.7	4.1	6.3	1.0	89.6*	-17.0
COc1ccc(CN2CC3(CN(C(C)=O)C3)c3c([nH]c4cc(OC)ccc34)[C@H]2CO)cc1	-11.6	2.7	nt	nt	nt	nt
CCCC#Cc1ccc([C@H]2[C@@H](CO)N(C(=O)C3CCCCC3)[C@H]2C#N)cc1	-6.2	2.4	nt	nt	nt	84.1*
CC(=O)N(C)C[C@@H]1Oc2ncc(C#Cc3cccc(F)c3)cc2C(=O)N([C@@H](C)CO)C[C@@H]1C	3.4	4.4	nt	nt	nt	nt
CC(C)c1ccc(NC(=O)C[C@H]2CC[C@H]3[C@@H](COc4ccc(NC(=O)Nc5ccc(F)c(F)c5)cc4C(=O)N3C)O2)cc1	nt	-1.0	nt	nt	nt	74.6*
CCOc1ccc(N2C(=O)CC(Sc3nc(C)cc(C)n3)C2=O)cc1 (centres undefined)	-5.6	-1.3	7.6	-5.2	-2.1	nt
CCCCCc1ccc(OCCOCCn2c[n+](C)c3ccccc32)c(CCCCC)c1	nt	nt	37.9	-42.8	93.4*	nt
CC(=O)c1ccc2noc(-c3ccccc3)c2c1	-50.4	-12.7	0.9	-5.2	-7.0	-33.4
C[C@@H]1CN([C@@H](C)CO)C(=O)c2cc(NS(=O)(=O)c3cccs3)ccc2O[C@H]1CN(C)Cc1ccccc1	-7.8	1.2	nt	nt	nt	8.1
Oc1ccccc1C(Nc1nccs1)c1ccc2cccnc2c1O (centres undefined)	19.8	-6.3	-6.1	-0.5	93.1*	58.7
CCOc1ccc(-n2c(-c3ccc(Br)cc3)c[n+]3c2CCCCC3)cc1	-5.9	34.6	0.2	-7.1	73.5	95.1*
CO[C@H]1CN(C)C(=O)c2ccc(NC(=O)C3CCCC3)cc2OC[C@@H](C)N(CCC(F)(F)F)C[C@@H]1C	-7.9	2.8	nt	nt	nt	nt
Cc1ncc(C)c2c([N+](=O)[O-])cccc12	-11.4	-4.0	7.7	4.3	-4.7	12.6
Cc1nnc(NC(=O)c2ccc(S(=O)(=O)N3CCOCC3)cc2)s1	3.9	-5.1	-5.3	-2.2	6.4	-6.6
Cc1ccccc1N1CN(Cc2ccco2)CNC1=S	-7.4	-4.6	12.8	-5.6	0.9	61.0*
COc1ccc(-c2cc(C(=O)N3CCOCC3)no2)cc1	53.4*	36.7	3.9	4.2	-5.5	14.5
Cc1sc2ncnc(SC(C)C(=O)N3c4ccccc4Sc4ccccc43)c2c1C (centres undefined)	10.8	89.9*	18.3	-7.8	7.1	14.8
Cc1ccc(S(=O)(=O)n2cc(C=O)c3ccccc32)cc1	12.6	6.1	-16.0	-4.4	nt	21.4
CCCC#Cc1ccc2c(c1)O[C@@H](CN(C)C(=O)c1ccccn1)[C@@H](C)CN([C@@H](C)CO)S2(=O)=O	1.6	-0.3	nt	nt	nt	nt
COc1ccc(NC(=O)Cc2ccccc2)cn1	1.9	-11.3	-9.4	-5.2	-15.8	1.1
Cc1ccc(S(=O)(=O)Nc2ccccc2O)cc1	-9.9	-5.4	nt	nt	nt	-15.9
C[C@H]1CN([C@@H](C)CO)C(=O)Cc2cc(NC(=O)CCC(F)(F)F)ccc2O[C@H]1CN(C)Cc1ccc2c(c1)OCO2	6.9	-10.2	nt	nt	nt	63.2*
C[C@@H]1CN([C@@H](C)CO)C(=O)c2cc(/C=C/c3ccccc3)cnc2O[C@H]1CN(C)C(=O)CN1CCOCC1	-6.8	-14.9	nt	nt	nt	-8.2
Cc1ccc(S(=O)(=O)Nc2ccc3c(c2)C(=O)N([C@@H](C)CO)C[C@@H](C)[C@@H](CN(C)Cc2ccc(Cl)c(Cl)c2)OCCCC[C@@H](C)O3)cc1	-12.7	-14.9	nt	nt	nt	96.3*
SMILES	LGR2 inh	EWS-Fli inh	CF NFkB inh	KKLEB tox	Shn3 inh set2	PAX8 inh HTS
C/C=C/c1ccc([C@H]2[C@@H](CO)N(C(C)=O)[C@@H]2CN(CC(C)C)C(=O)CC)cc1	-10.4	-0.8	nt	nt	nt	nt
COc1cccc(/C=N/NC(=O)c2cc(-c3ccccn3)nc3ccccc23)c1O	9.3	9.4	12.4	-20.1	?	68.3*
CN1CCN(C(=O)C[C@@H]2C[C@H]3c4cc(NC(=O)C5CCOCC5)ccc4O[C@H]3[C@H](CO)O2)CC1	-3.7	1.7	nt	nt	nt	-5.8
C[C@@H]1CCCCO[C@H](CN(C)CC2CCCCC2)[C@H](C)CN([C@@H](C)CO)C(=O)c2cc(NC(=O)Cc3ccccc3)ccc2O1	-23.1	72.7*	nt	nt	nt	-1.1
CCC(=O)N[C@@H]1C=C[C@H](CC(=O)NCc2ccc(OC)cc2)O[C@H]1CO	12.9	0.6	nt	nt	nt	-1.9
COc1ccc(-c2cc(-c3ccccc3)no2)cc1	77.6*	39.3	-19.5	-17.2	-38.3	-124.2
CCC(=O)Nc1cccc(C(=O)/C=C/c2ccc(F)cc2)c1	10.3	-0.2	46.8	0.3	1.2	?
C=CC[n+]1c(-c2ccc(OC)c(OC)c2)csc1NNC(=O)Nc1ccccc1	4.7	nt	3.4	-9.8	90.5*	nt
COc1cccc(CN2CC3(C2)CN(C(=O)Nc2ccc(F)cc2)[C@H](CO)c2c3c3ccc(OC)cc3n2C)c1	28.0	2.4	nt	nt	nt	nt
COc1ccc(NS(=O)(=O)c2ccc(OC)c(N(C)S(=O)(=O)c3ccc(Cl)cc3)c2)cc1	14.6	26.1	17.1	-16.4	87.3*	nt
COc1cc(OC)nc(Nc2nc(C(N)Cc3ccc(C(F)(F)F)cc3)cs2)n1 (centres undefined)	31.3*	39.6	12.5	-20.9	75.1	21.2
CNCCNC[C@H](Cc1cccc2ccccc12)NCCc1ccccc1	6.5	-12.7	-1.5	-11.0	-12.0	-11.1
CCOc1ccc(NC(=O)Nc2cc(OCC(F)(F)F)cc(OCC(F)(F)F)c2)cc1	23.8	16.9	-0.6	-1.3	63.8	87.2*
C[C@H]1CCCCO[C@H](CN(C)C(=O)c2ccccc2)[C@@H](C)CN([C@@H](C)CO)C(=O)c2cc(NC(=O)Nc3ccc(C(F)(F)F)cc3)ccc2O1	-2.0	9.1	nt	nt	nt	85.8*
C[C@H]1CCCCO[C@@H](CN(C)Cc2ccc(Cl)c(Cl)c2)[C@@H](C)CN([C@@H](C)CO)C(=O)c2cc(NC(=O)Nc3ccc(C(F)(F)F)cc3)ccc2O1	-4.7	-0.7	nt	nt	nt	83.3*
CC(C)NC(=O)N(C)C[C@@H]1Oc2ccc(NC(=O)Cc3ccccc3)cc2C(=O)N([C@H](C)CO)C[C@@H]1C	6.6	-1.7	nt	nt	nt	-4.6
C[C@H](CO)N1C[C@H](C)[C@@H](CN(C)Cc2ccc(C(=O)O)cc2)Oc2ccc(NS(=O)(=O)c3cccs3)cc2CC1=O	0.7	-2.9	nt	nt	nt	nt
COC(=O)[C@@H]1C[C@]2(OC(=O)c3ccccc3)C=CC(=O)C[C@@H]2N1C(=O)OCc1ccccc1	-1.0	28.5	50.1*	-23.3	-16.3	57.0

Screening data: PubChem, several laboratories
